Several values for one entry are separate records, joined by “and”; a condition that tells them apart may be missing. Equal values may be shown once. Out of some 5,500 compounds screened, about 2,000 (36%) were called active. Another 18% or so got no clear call; they are omitted. This is one part of the list. Values without a mark were called inactive. Cut-off read from the data, not from the text of the source: active = normalized growth mostly below about 0.91 (no sharp cut-off); inconclusive = no clear call, values can overlap the other calls; inactive = mostly above about 0.92.
Experiment: chemical genetic growth profiling, strain panel (AID 1159580);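 note: tested at 20 µM; growth read once vehicle control cultures reached saturation at 30 °C; 1 = growth at the plate median or of vehicle wells; lower values mean less growth of the strain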
Conditions: S. cerevisiae deletion strains, growth OD

Nc1ccc(N=Nc2ccccc2)c(N)n1
normalized growth (locus YAL013W, strain DEP1, active compounds read low): 0.984
normalized growth (locus YAL021C, strain ccr4, active compounds read low): 0.597 (active)
normalized growth (locus YAL026C, strain drs2, active compounds read low): 0.262 (active)
normalized growth (locus YAL030W, strain snc1, active compounds read low): 0.909 (active)
normalized growth (locus YBL061C, strain skt5, active compounds read low): 0.841 (active)
normalized growth (locus YBR009C, strain hhf1, active compounds read low): 0.635 (active)
normalized growth (locus YBR021W, strain FUR4, active compounds read low): 1.16 [resistant] (active)
normalized growth (locus YBR023C, strain chs3, active compounds read low): 0.764 (active)
normalized growth (locus YBR171W, strain sec66, active compounds read low): 0.96
normalized growth (locus YBR229C, strain ROT2, active compounds read low): 1
normalized growth (locus YBR231C, strain swc5, active compounds read low): 0.742 (active)
normalized growth (locus YBR279W, strain paf1, active compounds read low): 0.807 (active)
normalized growth (locus YCL011C, strain gbp2, active compounds read low): 0.78 (active)
normalized growth (locus YCL016C, strain dcc1, active compounds read low): 0.739 (active)
normalized growth (locus YCL029C, strain bik1, active compounds read low): 1.03
normalized growth (locus YCL069W, strain vba3, active compounds read low): 0.725 (active)
normalized growth (locus YCR088W, strain abp1, active compounds read low): 0.945
normalized growth (locus YDL005C, strain med2, active compounds read low): 1
normalized growth (locus YDL035C, strain GPR1, active compounds read low): 0.932
normalized growth (locus YDL040C, strain nat1, active compounds read low): 0.978
normalized growth (locus YDL074C, strain BRE1, active compounds read low): 0.866
normalized growth (locus YDL101C, strain DUN1, active compounds read low): 0.968
normalized growth (locus YDL134C, strain PPH21, active compounds read low): 0.999
normalized growth (locus YDL185W, strain tfp1, active compounds read low): 0.998
normalized growth (locus YDL192W, strain arf1, active compounds read low): 0.901 (active)
normalized growth (locus YDR001C, strain nth1, active compounds read low): 1
normalized growth (locus YDR069C, strain doa4, active compounds read low): 0.846 (active)
normalized growth (locus YDR101C, strain arx1, active compounds read low): 0.995
normalized growth (locus YDR137W, strain rgp1, active compounds read low): 0.351 (active)
normalized growth (locus YDR150W, strain NUM1, active compounds read low): 1.01
normalized growth (locus YDR159W, strain sac3, active compounds read low): 0.884
normalized growth (locus YDR162C, strain NBP2, active compounds read low): 0.939
normalized growth (locus YDR195W, strain ref2): 1.61 [resistant] (active)
normalized growth (locus YDR297W, strain sur2, active compounds read low): 0.828 (active)
normalized growth (locus YDR318W, strain mcm21, active compounds read low): 0.951
normalized growth (locus YDR334W, strain swr1, active compounds read low): 0.833 (active)
normalized growth (locus YDR335W, strain msn5, active compounds read low): 0.785 (active)
normalized growth (locus YDR388W, active compounds read low): 0.997
normalized growth (locus YDR392W, strain spt3, active compounds read low): 0.6 (active)
normalized growth (locus YDR502C, strain sam2, active compounds read low): 0.954
normalized growth (locus YEL003W, strain gim4, active compounds read low): 0.712 (active)
normalized growth (locus YEL037C, strain rad23, active compounds read low): 0.922
normalized growth (locus YEL061C, strain CIN8 (second series), active compounds read low): 0.838 (active)
normalized growth (locus YEL061C, strain CIN8, active compounds read low): 0.997
normalized growth (locus YER015W, strain faa2, active compounds read low): 0.794 (active)
normalized growth (locus YER016W, strain bim1, active compounds read low): 0.853 (active)
normalized growth (locus YER110C, active compounds read low): 1.01
normalized growth (locus YER111C, strain swi4, active compounds read low): 0.801 (active)
normalized growth (locus YER155C, strain BEM2 (second series), active compounds read low): 0.226 (active)
normalized growth (locus YER155C, strain BEM2, active compounds read low): 1.03
normalized growth (locus YER167W, strain BCK2, active compounds read low): 1.02
normalized growth (locus YFR010W, strain ubp6, active compounds read low): 0.862 (active)
normalized growth (locus YGL078C, strain dbp3, active compounds read low): 0.937
normalized growth (locus YGL086W, strain mad1, active compounds read low): 0.971
normalized growth (locus YGL167C, strain pmr1, active compounds read low): 0.977
normalized growth (locus YGL173C, strain kem1, active compounds read low): 0.668 (active)
normalized growth (locus YGL227W, strain vid30, active compounds read low): 0.83 (active)
normalized growth (locus YGL240W, strain doc1, active compounds read low): 0.832 (active)
normalized growth (locus YGL248W, strain PDE1, active compounds read low): 0.989
normalized growth (locus YGL253W, strain hxk2, active compounds read low): 0.695 (active)
normalized growth (locus YGR078C, strain PAC10, active compounds read low): 0.918
normalized growth (locus YGR135W, strain pre9, active compounds read low): 0.854 (active)
normalized growth (locus YGR229C, strain SMI1, active compounds read low): 0.996
normalized growth (locus YGR252W, strain gcn5, active compounds read low): 0.943
normalized growth (locus YHR013C, strain ard1, active compounds read low): 0.573 (active)
normalized growth (locus YHR027C, strain rpn1, active compounds read low): 0.798 (active)
normalized growth (locus YHR030C, strain SLT2, active compounds read low): 0.995 and 0.956
normalized growth (locus YHR079C, strain IRE1 (second series), active compounds read low): 0.99
normalized growth (locus YHR079C, strain IRE1, active compounds read low): 0.965
normalized growth (locus YHR094C, strain hxt1, active compounds read low): 1.02
normalized growth (locus YHR129C, strain ARP1, active compounds read low): 1.01
normalized growth (locus YHR142W, strain chs7, active compounds read low): 0.543 (active)
normalized growth (locus YHR200W, strain rpn10, active compounds read low): 0.983
normalized growth (locus YIL066C, strain RNR3, active compounds read low): 0.956
normalized growth (locus YIL073C, strain SPO22, active compounds read low): 0.972
normalized growth (locus YIL125W, strain kgd1, active compounds read low): 1.02
normalized growth (locus YIR030C, strain dcg1, active compounds read low): 1.02
normalized growth (locus YJL092W, strain hpr5, active compounds read low): 0.945
normalized growth (locus YJL095W, strain BCK1 (second series), active compounds read low): 0.478 (active)
normalized growth (locus YJL095W, strain BCK1, active compounds read low): 0.833 and 0.952
normalized growth (locus YJL115W, strain asf1, active compounds read low): 1.01
normalized growth (locus YJL129C, strain trk1, active compounds read low): 1.14 [resistant] (active)
normalized growth (locus YJL134W, strain LCB3, active compounds read low): 1
normalized growth (locus YJL154C, strain vps35, active compounds read low): 0.98
normalized growth (locus YJL164C, strain tpk1, active compounds read low): 0.759 (active)
normalized growth (locus YJL166W, strain qcr8, active compounds read low): 0.494 (active)
normalized growth (locus YJL168C, strain set2, active compounds read low): 1
normalized growth (locus YJL187C, strain SWE1 (second series), active compounds read low): 0.961
normalized growth (locus YJL187C, strain SWE1, active compounds read low): 0.727 (active)
normalized growth (locus YJR043C, strain POL32, active compounds read low): 0.984
normalized growth (locus YJR066W, strain TOR1, active compounds read low): 0.91

Source: PubChem BioAssay AID1159580 (chemical genetic matrix, 2015)
